Results taken from ChEMBL document CHEMBL3433997, “St. Jude Leishmania screening dataset” (2016).

Biological target: Glucose transporter (Leishmania mexicana) (UniProt O61059)
Assay: ST_JUDE_LEISH: Cytotoxicity at 2uM final concentration against transgenic Leishmania Mexicana promastigotes LmGT2 that are glucose transport deficient and complemented with the L. Mexicana glucose transporter 2. Activity is measured by DNA content using SYBR green in vitro
Type: functional

Compound	inhibition [%]
Cc1ccc(-c2nn3c(O)c4c(nc3c2C)CCCC4)cc1	1.28
CCCN1CCC2(CC1)NC(C(=O)NCCC(C)C)Cc1c2[nH]c2cc(Cl)ccc12 (stereo not given)	2.82
Cc1cc(-c2cc(Cl)ccc2Cl)no1	-0.72
CN(C(=O)NCCc1ccccc1)C1CCN(CCCCCNC(=O)/C=C/c2ccc(Cl)c(Cl)c2)CC1	12.4
CCCCn1c(Sc2ccc(C#N)c([N+](=O)[O-])c2)nnc1-c1cccc(Cl)c1	5.83
Cc1cc(N[C@@H](Cc2ccccc2)C(=O)NCCOc2ccccc2)nc(NCC2CCCCC2)n1	0.5
N#Cc1ccc(/C=C/C(=O)NCCCCCN2CCCN(C(=O)Nc3ccc(Cl)c(C(F)(F)F)c3)CC2)cc1	1.57
CN(c1ccccc1C(=O)Nc1ccccc1Oc1ccccc1)S(=O)(=O)c1ccccc1	5.08
O=C(/C=C/c1ccc(Cl)c(Cl)c1)NCCCCCN1CCCN(C(=O)Nc2ccc(OC(F)F)cc2)CC1	0.91
Cc1cc(N[C@@H](Cc2ccccc2)C(=O)NC2CCCC2)nc(NCCOc2ccccc2)n1	2.19
CO/C(=C/C=C/c1cc2cc(Cl)c(Cl)cc2[nH]1)C(=O)NC1CC(C)(C)N(C)C(C)(C)C1	-0.41
Cc1cc(O)c(-c2ccc(Oc3ccc(F)cc3)cc2)c(C)n1	-3.08
COc1cc(C(=O)N2CCOC(CCN3CCc4c(c5ccccc5n4C)C3)(c3ccc(Cl)c(Cl)c3)C2)cc(OC)c1OC (stereo not given)	-1.26
COc1cc(NC(=O)c2sc(-c3ccc(Cl)cc3)cc2NC(=O)N2CCCC2)ccc1OCCN1CCCC1	1.4
COc1cc(CCNCC(O)c2ccc([N+](=O)[O-])c(OCc3ccccc3)c2)cc(OC)c1OC (stereo not given)	0.48
